Source: PubChem BioAssay (NCATS)
Records with an inconclusive call do not appear. A call without a number means that no potency is given here. Activity calls are given as the source filed them. Calls come from the whole dose curve; as a rule, active = well fitted curve in the direction sought with a large enough effect; inconclusive = small, poorly fitted or top-dose-only effect, or another doubt; inactive = no such curve, though single readings can be large; an effect the other way counts as inactive or inconclusive. Bridge positions count the residues as written; N and C are the ends. Square brackets hold non-standard residues; d marks the D form. Peptide text beside a SMILES is read from it. * marks the point of attachment. Octanoyl(6-Me) = CCC(C)CCCCC(=O)*; Dab = NCC[CH](N)C(=O)O

What was measured:
[1] = biological target: Cytochrome P450 3A4 (Homo sapiens) (UniProt P08684); experiment: qHTS Assay for Inhibitors and Substrates of Cytochrome P450 3A4 (AID 884); conditions: recombinant CYP3A4, Luciferin-PPXE luminescence; series mostly up to 57.1 µM; note: nearly all actives have a fitted effect of over 50% in size
Summary of the method: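 20 nM human CYP3A4 with 25 uM Luciferin-PPXE (at KM) in 200 mM KPO4, preincubated 10 min with compound; NADPH regeneration started a 60 min RT reaction. Luciferin detected by luminescence, normalized to 57 uM ketoconazole as full inhibition.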

3D7 = experiment: qHTS profiling for inhibitors of Plasmodium falciparum proliferation (AID 504749); note: nearly all actives have a fitted effect of over 60% in size; conditions: P. falciparum in erythrocytes, SYBR Green DNA, 72 h; series mostly up to 28.7 µM
Summary of the method: (§1)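 P. falciparum-infected erythrocytes (0.3% parasitemia, 2.5% hematocrit final) were exposed to compounds for 72 h at 37 C in 5% CO2, then lysed with SYBR Green buffer overnight at room temperature; parasite DNA fluorescence was normalized to artemisinin and DMSO controls.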

7G8 = experiment: as above; conditions: P. falciparum in erythrocytes, SYBR Green DNA, 72 h; series mostly up to 28.7 µM
Summary of the method: as §1

AA1029 = experiment: as above; conditions: P. falciparum in erythrocytes, SYBR Green DNA, 72 h; series mostly up to 28.7 µM
Summary of the method: as §1

ATS95 = experiment: as above; conditions: P. falciparum in erythrocytes, SYBR Green DNA, 72 h; series mostly up to 28.7 µM
Summary of the method: as §1

C2A = experiment: as above; conditions: P. falciparum in erythrocytes, SYBR Green DNA, 72 h; series mostly up to 28.7 µM
Summary of the method: as §1

CP185 = experiment: as above; conditions: P. falciparum in erythrocytes, SYBR Green DNA, 72 h; series mostly up to 28.7 µM
Summary of the method: as §1

CP191 = experiment: as above; conditions: P. falciparum in erythrocytes, SYBR Green DNA, 72 h; series mostly up to 28.7 µM
Summary of the method: as §1

CP237 = experiment: as above; conditions: P. falciparum in erythrocytes, SYBR Green DNA, 72 h; series mostly up to 28.7 µM
Summary of the method: as §1

CP238 = experiment: as above; conditions: P. falciparum in erythrocytes, SYBR Green DNA, 72 h; series mostly up to 28.7 µM
Summary of the method: as §1

CP252 = experiment: as above; conditions: P. falciparum in erythrocytes, SYBR Green DNA, 72 h; series mostly up to 28.7 µM
Summary of the method: as §1

CP256 = experiment: as above; conditions: P. falciparum in erythrocytes, SYBR Green DNA, 72 h; series mostly up to 28.7 µM
Summary of the method: as §1

CP260 = experiment: as above; conditions: P. falciparum in erythrocytes, SYBR Green DNA, 72 h; series mostly up to 28.7 µM
Summary of the method: as §1

DFO2036 = experiment: as above; conditions: P. falciparum in erythrocytes, SYBR Green DNA, 72 h; series mostly up to 28.7 µM
Summary of the method: as §1

ECU = experiment: as above; conditions: P. falciparum in erythrocytes, SYBR Green DNA, 72 h; series mostly up to 28.7 µM
Summary of the method: as §1

JCK = experiment: as above; conditions: P. falciparum in erythrocytes, SYBR Green DNA, 72 h; series mostly up to 28.7 µM
Summary of the method: as §1

N140 = experiment: as above; conditions: P. falciparum in erythrocytes, SYBR Green DNA, 72 h; series mostly up to 28.7 µM
Summary of the method: as §1

SC27B = experiment: as above; conditions: P. falciparum in erythrocytes, SYBR Green DNA, 72 h; series mostly up to 28.7 µM
Summary of the method: as §1

TAB109 = experiment: as above; conditions: P. falciparum in erythrocytes, SYBR Green DNA, 72 h; series mostly up to 28.7 µM
Summary of the method: as §1

W2 = experiment: as above; conditions: P. falciparum in erythrocytes, SYBR Green DNA, 72 h; series mostly up to 28.7 µM
Summary of the method: as §1
Potency is the fitted concentration of half-maximal effect.

Chain of Cytochrome P450 3A4 (Homo sapiens) (P08684 whole entry, looked up): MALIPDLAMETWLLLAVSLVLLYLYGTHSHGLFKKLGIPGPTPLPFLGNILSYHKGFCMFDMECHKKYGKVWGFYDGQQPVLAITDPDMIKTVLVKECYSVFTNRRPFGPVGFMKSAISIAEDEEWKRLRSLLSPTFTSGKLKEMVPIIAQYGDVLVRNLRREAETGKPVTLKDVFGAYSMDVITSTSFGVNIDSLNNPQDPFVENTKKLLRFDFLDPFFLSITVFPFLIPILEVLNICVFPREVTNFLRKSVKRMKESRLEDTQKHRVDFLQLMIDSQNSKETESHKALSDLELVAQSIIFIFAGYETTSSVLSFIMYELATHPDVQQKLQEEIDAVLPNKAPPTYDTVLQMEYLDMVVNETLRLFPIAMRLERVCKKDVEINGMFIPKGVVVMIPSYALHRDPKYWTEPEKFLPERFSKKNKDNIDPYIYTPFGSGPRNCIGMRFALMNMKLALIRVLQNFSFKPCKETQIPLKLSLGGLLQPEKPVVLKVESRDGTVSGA

| SMILES | Potency [1] | Potency (3D7) | Potency (7G8) | Potency (AA1029) | Potency (ATS95) | Potency (C2A) | Potency (CP185) | Potency (CP191) | Potency (CP237) | Potency (CP238) | Potency (CP252) | Potency (CP256) | Potency (CP260) | Potency (DFO2036) | Potency (ECU) | Potency (JCK) | Potency (N140) | Potency (SC27B) | Potency (TAB109) | Potency (W2) |
| --- | --- | --- | --- | --- | --- | --- | --- | --- | --- | --- | --- | --- | --- | --- | --- | --- | --- | --- | --- | --- |
| c1ccc2scnc2c1 | inactive |  |  |  |  |  |  |  |  |  |  |  |  |  |  |  |  |  |  |  |
| CCC(C)n1ncn(-c2ccc(N3CCN(c4ccc(OCC5COC(Cn6cncn6)(c6ccc(Cl)cc6Cl)O5)cc4)CC3)cc2)c1=O (stereo not drawn) |  | 3160 nM (active) | 3550 nM (active) | inactive | inactive | inactive | inactive | inactive | 5010 nM (active) | inactive | inactive | inactive | 6310 nM (active) | inactive | inactive | inactive | inactive | inactive | inactive | 2130 nM (active) |
| O=S(=O)(O)c1ccccc1 | inactive |  |  |  |  |  |  |  |  |  |  |  |  |  |  |  |  |  |  |  |
| O=C(O)c1ccccc1C(c1ccc(O)cc1)c1ccc(O)cc1 | inactive |  |  |  |  |  |  |  |  |  |  |  |  |  |  |  |  |  |  |  |
| O[C@@H]([C@H](O)[C@@H](O)CBr)[C@@H](O)CBr | inactive |  |  |  |  |  |  |  |  |  |  |  |  |  |  |  |  |  |  |  |
| CCC(C)CCCCC(=O)NC(CCN)C(=O)NC(C(=O)NC(CCN)C(=O)NC1CCNC(=O)C(C(C)O)NC(=O)C(CCN)NC(=O)C(CCN)NC(=O)C(CC(C)C)NC(=O)C(Cc2ccccc2)NC(=O)C(CCN)NC1=O)C(C)O (stereo not drawn) ({Octanoyl(6-Me)}-[Dab]T[Dab][Dab][Dab]FL[Dab][Dab]T; lactam 4-C; configuration not given here) | inactive | inactive | inactive | inactive | inactive | inactive | inactive | inactive | inactive | inactive | inactive | inactive | inactive | inactive | inactive | inactive | inactive | inactive | inactive | inactive |
| CC(C)CN(C[C@@H](O)[C@H](Cc1ccccc1)NC(=O)O[C@H]1CCOC1)S(=O)(=O)c1ccc(N)cc1 |  | inactive | 10000 nM (active) | inactive | inactive | inactive | inactive | inactive | inactive | inactive | inactive | inactive | inactive | inactive | inactive | inactive | inactive | inactive | inactive |  |
| CC(=O)O[C@@]12CO[C@@H]1C[C@H](O)[C@@]1(C)C(=O)[C@H](O)C3=C(C)[C@@H](OC(=O)C(O)[C@@H](NC(=O)OC(C)(C)C)c4ccccc4)C[C@@](O)([C@@H](OC(=O)c4ccccc4)[C@H]21)C3(C)C (stereo partly drawn) |  | 25.1 nM (active) | 398 nM (active) | 44.7 nM (active) | 35.5 nM (active) | 31.6 nM (active) | 25.1 nM (active) | 28.2 nM (active) | 17.8 nM (active) | 28.2 nM (active) | 17.8 nM (active) | 31.6 nM (active) | 25.1 nM (active) | 22.4 nM (active) | 63.1 nM (active) | inactive | 89.1 nM (active) | 199 nM (active) | 31.6 nM (active) | 15.1 nM (active) |
| CO[C@@H]1[C@@H](OC2OC(C)C(OC3CC(C)(O)C(OC(=O)CC(C)C)C(C)O3)C(N(C)C)C2O)[C@@H](CC=O)C[C@@H](C)C(=O)/C=C\C2O[C@H]2C[C@@H](C)OC(=O)C[C@H]1OC(C)=O (stereo partly drawn) |  | 11200 nM (active) | 8910 nM (active) | 5010 nM (active) | 11200 nM (active) | 10000 nM (active) | 7940 nM (active) | 11200 nM (active) | 10000 nM (active) | 10000 nM (active) | 5010 nM (active) | 5010 nM (active) | 7940 nM (active) | 10000 nM (active) | 8910 nM (active) | inactive | 8910 nM (active) | 10000 nM (active) | 3980 nM (active) | 1690 nM (active) |
| Cc1cc(CC(C)CC(C)(C)C)n(O)c(=O)c1 (stereo not drawn) |  | 2000 nM (active) | 2820 nM (active) | 3160 nM (active) | 3160 nM (active) | 2510 nM (active) | 1120 nM (active) | 1120 nM (active) | 2820 nM (active) | 2510 nM (active) | 2820 nM (active) | 1260 nM (active) | 3160 nM (active) | 1780 nM (active) | 2820 nM (active) | 11200 nM (active) | 1000 nM (active) | 2820 nM (active) | 2240 nM (active) | 2130 nM (active) |
| CCC(=O)O[C@@H](OP(=O)(CCCCc1ccccc1)CC(=O)N1C[C@H](C2CCCCC2)C[C@H]1C(=O)O)C(C)C (stereo partly drawn) |  | inactive | 12600 nM (active) | inactive | inactive | inactive | inactive | inactive | inactive | inactive | inactive | inactive | inactive | inactive | inactive | inactive | inactive | inactive | inactive |  |
| Nc1nc(Cl)nc2c1ncn2C1CC(O)C(CO)O1 (stereo not drawn) |  |  |  |  |  |  |  |  |  |  |  |  |  |  |  |  |  |  |  | inactive |
| O=c1cc(-c2cccc(O)c2)oc2c(O)c(O)ccc12 | 15800 nM (active) |  |  |  |  |  |  |  |  |  |  |  |  |  |  |  |  |  |  |  |
| CC1(C)S[C@@H]2[C@H](NC(=O)COc3ccccc3)C(=O)N2[C@H]1C(=O)O |  | inactive | inactive | inactive | inactive | inactive | inactive | inactive | inactive | inactive | inactive | inactive | inactive | inactive | inactive | inactive | inactive | inactive | inactive | inactive |
| CCCCCCCCCCCCC[N+](C)(C)Cc1ccccc1 | inactive |  |  |  |  |  |  |  |  |  |  |  |  |  |  |  |  |  |  |  |
| Nc1nc(-c2ccc(Cl)c(Cl)c2)c(-c2ccncc2)s1 | 794 nM (active) |  |  |  |  |  |  |  |  |  |  |  |  |  |  |  |  |  |  |  |
| CC1CCC(C(C)C)C(OC(=O)c2ccccc2O)C1 (stereo not drawn) |  | inactive | inactive | inactive | inactive | inactive | inactive | inactive | inactive | inactive | inactive | inactive | inactive | inactive | inactive | inactive | inactive | inactive | inactive | inactive |
| CO/N=C(/C(=O)N[C@@H]1C(=O)N2C(C(=O)O)=CCS[C@H]12)c1csc(N)n1 |  | inactive | inactive | inactive | inactive | inactive | inactive | inactive | inactive | inactive | inactive | inactive | inactive | inactive | inactive | inactive | inactive | inactive | inactive | inactive |
| O=[N+]([O-])c1cccc(Cl)c1Cl | inactive |  |  |  |  |  |  |  |  |  |  |  |  |  |  |  |  |  |  |  |
